This is an account of results in the antibiotic and cytotoxicity screens of Wong et al. (2023).

The campaign covered roughly 39,000 compounds. About 3,300 (8.5%) were called active. This is one part of a sample in which actives are shown more often than they occur.

This test relates to HepG2. Kind of test: cytotoxicity call (relative viability < 0.9). Particulars: 10 µM.
With `O=C(c1ccccc1O)N1CCOCC1`, the cytotoxicity call is “inactive”. As to `C[C@@H]1CN([C@H](C)CO)C(=O)c2cc(C#Cc3cccc(F)c3)cnc2O[C@@H]1CN(C)C(=O)C1CCOCC1`, the cytotoxicity call was “inactive”. Next, `C[C@H](CO)N1C[C@H](C)[C@H](CN(C)S(=O)(=O)c2ccccc2)Oc2ccc(NC(=O)Nc3cccc4ccccc34)cc2C1=O`: “inactive”; `C[C@@H]1CN([C@@H](C)CO)C(=O)c2cc(NC(=O)Nc3cccc4ccccc34)ccc2O[C@@H](C)CCCCO[C@H]1CN(C)Cc1ccc2c(c1)OCO2`: “active”; `Cc1ccc(S[C@]2(C(=O)NCc3ccccc3)CC(=O)N(C3CCCCC3)[C@@H]2c2ccc(CO)cc2I)cc1`: “inactive”. In the case of `COc1ccc(NC(=O)N(C)C[C@@H]2OCCCC[C@@H](C)Oc3ccc(NS(=O)(=O)c4ccc(OC)cc4)cc3C(=O)N([C@@H](C)CO)C[C@@H]2C)cc1` it was “inactive”; in that of `Cc1noc(C)c1S(=O)(=O)N(C)C[C@H]1Oc2ccc(NS(=O)(=O)c3ccccc3)cc2CC(=O)N([C@H](C)CO)C[C@H]1C`, “inactive”.

As to `C[C@H]1CN([C@@H](C)CO)C(=O)c2cccc(NC(=O)C3CCCCC3)c2O[C@@H]1CN(C)Cc1ccc(Cl)c(Cl)c1`, the cytotoxicity call is “active”. For `C[C@H](CO)N1C[C@H](C)[C@H](CN(C)C(=O)Nc2cccc3ccccc23)Oc2ccc(NS(=O)(=O)c3ccccc3)cc2C1=O`, the cytotoxicity call is “inactive”. `CCCNC(=O)N1C[C@@H](O)COC[C@@H]2O[C@@H](CC(=O)NCc3ccncn3)CC[C@H]21`: the cytotoxicity call is “inactive”. In the case of `Oc1cc(O)cc(O)c1` it was “inactive”; in that of `C[C@@H]1CCCCO[C@@H](CN(C)Cc2ccc(C(F)(F)F)cc2)[C@H](C)CN([C@H](C)CO)C(=O)c2cc(NC(=O)CCC(F)(F)F)ccc2O1`, “inactive”. As for `COCC(=O)N(C)C[C@H]1Oc2cc(C#Cc3ccccc3)ccc2S(=O)(=O)N([C@H](C)CO)C[C@H]1C`, the cytotoxicity call was “inactive”. In the case of `COc1ccc(CNC(=O)C[C@H]2C[C@@H]3c4cc(NC(=O)NC5CCCC5)ccc4O[C@@H]3[C@@H](CO)O2)cc1` it was “inactive”; in that of `C[C@@H]1CCCCO[C@@H](CN(C)C(=O)CCCN(C)C)[C@@H](C)CN([C@H](C)CO)C(=O)c2cc(NS(C)(=O)=O)ccc2O1`, “inactive”; in that of `C[C@@H]1CCCCO[C@@H](CN(C)Cc2ccc(Cl)c(Cl)c2)[C@@H](C)CN([C@@H](C)CO)C(=O)c2cc(NS(=O)(=O)c3cccs3)ccc2O1`, “active”.

Consider `C[C@H](CO)N1C[C@H](C)[C@@H](CN(C)Cc2ccncc2)Oc2cc(C#CC(C)(C)O)ccc2S1(=O)=O`, for which the cytotoxicity call is “inactive”. In the case of `C[C@@H]1CCCCO[C@@H](CN(C)S(=O)(=O)c2ccccc2)[C@@H](C)CN([C@@H](C)CO)C(=O)c2cc(NC(=O)Nc3ccc(C(F)(F)F)cc3)ccc2O1` it was “inactive”. As to `O=C(C[C@H]1C[C@H]2c3cc(NC(=O)Cc4ccncc4)ccc3O[C@H]2[C@@H](CO)O1)NCc1ccc2c(c1)OCO2`, the cytotoxicity call is “inactive”. Next, `C[C@H]1CCCCO[C@H](CN(C)Cc2ccc3c(c2)OCO3)[C@@H](C)CN([C@@H](C)CO)C(=O)c2cc(NC(=O)Nc3ccc(F)cc3)ccc2O1`: “active”. Turning to `C[C@H]1CN([C@@H](C)CO)C(=O)c2cc(NC(=O)Nc3ccc4c(c3)OCO4)ccc2O[C@H]1CN(C)Cc1ccc(Oc2ccccc2)cc1`, the cytotoxicity call is “inactive”. In the case of `CC(=O)N[C@@H]1[C@@H](OCCOc2ccc(Cl)cc2C)O[C@H](CO)[C@H](O)[C@@H]1O` it was “inactive”. As for `Cc1ccc(S(=O)(=O)Nc2ccc3c(c2)CC(=O)N([C@@H](C)CO)C[C@@H](C)[C@@H](CN(C)C(=O)NC(C)C)O3)cc1`, the cytotoxicity call was “inactive”. For `C[C@H]1CC/C=C\[C@H]2O[C@@]34C=CCN(Cn5nnc6ccccc65)C(=O)[C@H]3N(CCCCCCO)C(=O)[C@@H]4[C@@H]2C(=O)O1`, the cytotoxicity call was “inactive”. In the case of `C[C@H]1CCCCO[C@H](CN(C)C(=O)Nc2ccc(C(F)(F)F)cc2)[C@@H](C)CN([C@@H](C)CO)C(=O)c2cc(NC(=O)Nc3ccc(F)cc3)ccc2O1` it was “inactive”; in that of `O=C(C[C@H]1CC[C@@H]2NC[C@@H](O)COC[C@H]2O1)NCCN1CCCCC1`, “inactive”; in that of `C[C@H](CO)N1C[C@H](C)[C@@H](CN(C)C(=O)Nc2ccc(F)cc2)Oc2ccc(NC(=O)Nc3ccc(C(F)(F)F)cc3)cc2C1=O`, “inactive”. In the case of `C[C@H]1CN([C@@H](C)CO)C(=O)Cc2cc(NC(=O)Nc3ccccc3)ccc2O[C@H]1CN(C)Cc1ccc(C(F)(F)F)cc1` it was “active”. Regarding `CC(C)N(CCOc1c(Br)cc(/C=C/C(=O)NCCCOc2c(Br)cc(CCN(C)C)cc2Br)cc1Br)C(C)C`, the cytotoxicity call was “active”.

For the compound `Nc1nnc(SC[C@@H](O)CO)s1`, the cytotoxicity call was “inactive”. In the case of `CC1OC(n2cc(F)c(=O)[nH]c2=O)C(O)C1O` (centres undefined) it was “inactive”. In the case of `Cc1ccc(S(=O)(=O)N(C)C[C@@H]2OCCCC[C@@H](C)Oc3ccc(NC(=O)Nc4ccccc4)cc3C(=O)N([C@@H](C)CO)C[C@H]2C)cc1` it was “active”; in that of `CCCNC(=O)N(C)C[C@H]1Oc2cc(C#Cc3ccccn3)ccc2S(=O)(=O)N([C@H](C)CO)C[C@@H]1C`, “inactive”. Take `COc1ccccc1C#Cc1cnc2c(c1)C(=O)N([C@@H](C)CO)C[C@@H](C)[C@H](CN(C)C(=O)CC1CC1)O2`: the cytotoxicity call was “inactive”. In the case of `COc1ccc(NC(=O)Nc2ccc3c(c2)C(=O)N([C@@H](C)CO)C[C@@H](C)[C@@H](CN(C)C(=O)C2CCCCC2)OCCCC[C@H](C)O3)cc1` it was “inactive”; in that of `C[C@@H]1CN([C@H](C)CO)C(=O)c2cccc(NS(=O)(=O)c3cccs3)c2O[C@@H]1CN(C)S(=O)(=O)c1cccs1`, “inactive”; in that of `Cc1noc(C)c1S(=O)(=O)N(C)C[C@H]1OCCCC[C@H](C)Oc2ccc(NS(C)(=O)=O)cc2C(=O)N([C@@H](C)CO)C[C@@H]1C`, “inactive”. In the case of `COc1cccc(-c2ccc3c(c2)O[C@H](CN(C)Cc2cncnc2)[C@@H](C)CN([C@H](C)CO)S3(=O)=O)c1` it was “inactive”. In the case of `COc1cccc(S(=O)(=O)N(C)C[C@@H]2Oc3ncc(C#CCC(C)C)cc3C(=O)N([C@@H](C)CO)C[C@@H]2C)c1` it was “inactive”.

For `C[C@H](CO)N1C[C@H](C)[C@@H](CN(C)Cc2ccc(Cl)c(Cl)c2)OCCCC[C@H](C)Oc2ccc(NC(=O)Nc3ccc(C(F)(F)F)cc3)cc2C1=O`, the cytotoxicity call is “active”. Next, `O=C(CCCN1CC=C(n2c(=O)[nH]c3ccccc32)CC1)c1ccc(F)cc1`: “inactive”; `CO[C@H]1CN(C)C(=O)c2cc(NS(C)(=O)=O)ccc2OC[C@@H](C)N(C(=O)C2CCOCC2)C[C@H]1C`: “inactive”; `C[C@@H]1CN([C@H](C)CO)C(=O)c2c(c3ccccc3n2C)-c2ccccc2CO[C@H]1CN(C)C(=O)Nc1ccccc1C(F)(F)F`: “inactive”.

As to `CC(=O)OC1(C(C)=O)CCC2C3CC(C)C4=CC(=O)CCC4(C)C3CCC21C` (centres undefined), the cytotoxicity call was “inactive”. For the compound `COc1ccc([C@@H](NC(=O)C2CCN(CCOc3ccc(Cl)cc3Cl)CC2)c2ccco2)cc1`, the cytotoxicity call is “inactive”.

For the compound `CC(C)NC(=O)N(C)C[C@@H]1Oc2ccc(NC(=O)NC3CCCCC3)cc2C(=O)N([C@H](C)CO)C[C@H]1C`, the cytotoxicity call was “inactive”. In the case of `C=CCOC(=O)[C@@H]1[C@H]2C(=O)O[C@H](c3ccccc3)[C@H](c3ccccc3)N2[C@H](c2ccc(OCCOC(=O)[C@H]3C[C@H]4C(=O)N5CCC[C@H]5C(=O)N4[C@H]3c3cccc(OCCO)c3)cc2)[C@@]12C(=O)Nc1ccc(I)cc12` it was “inactive”; in that of `C[C@H](CO)N1C[C@H](C)[C@@H](CN(C)C(=O)Nc2ccc(C(F)(F)F)cc2)Oc2c(NC(=O)c3nc4ccccc4s3)cccc2C1=O`, “inactive”; in that of `CC(C)=CCCC(C)(O)C1CC=C(C)CC1` (centres undefined), “active”. In the case of `COc1cccc(S(=O)(=O)N(C)C[C@@H]2Oc3c(NC(=O)Nc4cccc5ccccc45)cccc3C(=O)N([C@@H](C)CO)C[C@H]2C)c1` it was “active”. In the case of `COc1ccccc1CN1C(=O)c2ccccc2[C@@]2(Cc3ccccc3N(Cc3ccccc3)C2=O)[C@@H]1c1ccc(CO)cc1` it was “inactive”; in that of `C[C@@H]1CN([C@H](C)CO)C(=O)c2cc(NS(=O)(=O)c3ccccc3)ccc2O[C@@H](C)CCCCO[C@@H]1CN(C)S(C)(=O)=O`, “inactive”; in that of `C[C@@H]1CN([C@@H](C)CO)C(=O)c2cc(NS(=O)(=O)c3ccc(Cl)cc3)ccc2O[C@@H](C)CCCCO[C@H]1CN(C)CC1CCCCC1`, “inactive”. Take `C[C@@H]1CCCCO[C@H](CN(C)Cc2ccccc2)[C@@H](C)CN([C@H](C)CO)C(=O)c2cc(NC(=O)c3ccccc3)ccc2O1`: the cytotoxicity call is “inactive”.

Turning to `COc1ccc(S(=O)(=O)Nc2ccc3c(c2)C(=O)N([C@@H](C)CO)C[C@@H](C)[C@H](CN(C)C(=O)c2ccccc2)OCCCC[C@@H](C)O3)cc1`, the cytotoxicity call is “inactive”. For `C[C@@H]1CN([C@@H](C)CO)C(=O)c2c(c3ccccc3n2C)-c2ccccc2CO[C@@H]1CN(C)Cc1ccc(C(F)(F)F)cc1`, the cytotoxicity call is “inactive”.

Consider `CCC(=O)N1CCC(C(=O)O)CC1`, for which the cytotoxicity call was “inactive”. `COc1ccc2c3c(n(c2c1)C)[C@@H](CO)N(C[C@]13CCN(CC1)Cc1cccc(c1)F)C(=O)Nc1ccc(cc1)F`: the cytotoxicity call was “inactive”. Next, `Cc1ccc(S(=O)(=O)N(C)C[C@H]2OCCCC[C@H](C)Oc3ccc(NS(C)(=O)=O)cc3C(=O)N([C@H](C)CO)C[C@H]2C)cc1`: “inactive”; `C[C@H]1CN([C@@H](C)CO)C(=O)c2cccc(NC(=O)c3ccncc3)c2O[C@H]1CN(C)Cc1ccncc1`: “inactive”; `C[C@@H]1CCCCO[C@@H](CN(C)C(=O)Nc2cccc3ccccc23)[C@H](C)CN([C@H](C)CO)C(=O)c2cc(NS(=O)(=O)c3ccc(Cl)cc3)ccc2O1`: “active”. In the case of `COc1cc(N2CCC(N(C)C)CC2)ccc1Nc1ncc(Cl)c(Nc2ccccc2P(C)(C)=O)n1` it was “active”; in that of `CCCCc1ccc(CC(=O)O)cc1`, “active”; in that of `CCCN(C)C[C@@H]1OCCCC[C@H](C)Oc2ccc(NC(=O)Nc3ccc(C(F)(F)F)cc3)cc2C(=O)N([C@H](C)CO)C[C@@H]1C`, “active”.
